# Screens as filed in PubChem BioAssay.
# Only some compounds are listed: those with a hit (about 5.9% of all), similar ones and a draw of the others.
# HEK293 tox – qHTS of GLP-1 Receptor Inverse Agonists: Cytotox Screen. 410,000 compounds, 0.13% hits. Potency, µM (titrated, usually from 38.3 µM), for inactives: top-dose activity change, negative = inhibition, actives largely listed as inhibitors. HEK293 cAMP-luciferase reporter cells, luminescence, 24 h;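 further: loss of luciferase light is scored as toxicity; on the % scale 0 is the no-effect control and ±100 the full control effect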
#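 1536-well qHTS counterscreen of the MLSMR; 200 cells/uL, 12 h pre-incubation, 23 nL cpd, 24 h at 37 deg C 5% CO2, luciferase detection reagent, 12 min RT, luminescence. Inhibition = undesired.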
# RORg inh – qHTS for inhibitors of ROR gamma transcriptional activity. 310,000 compounds, 5.4% hits. Nuclear receptor ROR-gamma (Mus musculus), P51450. Drosophila S2 Gal4-RORgamma UAS-luciferase reporter, 20 h. Potency, µM (titrated, usually from 53.6 µM), inactives show at the highest dose activity change, negative = inhibition, actives largely listed as inhibitors; further: on the % scale 0 is the no-effect control and ±100 the full control effect; nearly all actives have a fitted effect of over 60% in size
# Target sequence (P51450 whole entry, looked up, the tested form may be a part): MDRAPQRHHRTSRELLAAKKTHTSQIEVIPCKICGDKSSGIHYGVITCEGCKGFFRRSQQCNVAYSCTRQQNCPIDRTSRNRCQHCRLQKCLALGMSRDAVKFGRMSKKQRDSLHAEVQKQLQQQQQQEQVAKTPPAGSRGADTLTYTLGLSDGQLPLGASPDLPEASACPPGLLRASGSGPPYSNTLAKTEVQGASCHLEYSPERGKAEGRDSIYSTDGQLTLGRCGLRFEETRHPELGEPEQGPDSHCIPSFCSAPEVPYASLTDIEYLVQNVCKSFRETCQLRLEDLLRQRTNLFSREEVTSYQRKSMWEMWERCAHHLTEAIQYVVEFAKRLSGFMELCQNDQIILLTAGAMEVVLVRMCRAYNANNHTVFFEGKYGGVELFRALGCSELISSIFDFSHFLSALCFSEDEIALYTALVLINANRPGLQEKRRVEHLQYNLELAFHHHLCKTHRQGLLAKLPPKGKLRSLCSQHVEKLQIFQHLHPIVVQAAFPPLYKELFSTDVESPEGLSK
#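 Luminescence from a UAS-regulated Photinus luciferase reporter in stably transfected Drosophila Schneider cells is measured; decreased signal marks ROR gamma inhibition. Fusion expression is induced by 700 uM copper sulfate for 20 hr.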
# GLP-1R agonist – qHTS of GLP-1 Receptor Agonists | HEK293 GLP-1R CRE-luciferase, luminescence, 4-6 h; cells express a hypersensitive GLP-1R form | Potency, µM (top dose mostly 45.6 µM), without a hit: top-dose activation, usual class: activators | Glucagon-like peptide 1 receptor (Homo sapiens), P43220 | AID 624172, 2012 | 380,000 compounds, 0.007% hits; further: % of control where 0% means no effect
# VP16 counter – VP16 counterscreen qHTS for inhibitors of ROR gamma transcriptional activity. Potency, µM (doses to about 53.6 µM), without a hit: at the top dose activity, negative = inhibition, usual class: inhibitors. 310,000 compounds, 3.5% hits. Drosophila S2 Gal4-VP16 UAS-luciferase, luminescence, 20 h;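 further: Gal4-VP16 expression switched on by copper sulfate through the metallothionein promoter; on the % scale 0 is the no-effect control and ±100 the full control effect; nearly all actives have a fitted effect of over 50% in size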
# GLP1R inv ag – qHTS of GLP-1 Receptor Inverse Agonists (Inhibition Mode) | AID 624417, 2012 | Potency, µM (series often up to 38.3 µM), for the others: at the highest dose activity change, negative = inhibition, usual class: inhibitors | 410,000 compounds, 1.6% hits | HEK293 GLP-1R CRE-luciferase, luminescence, 24 h; GLP-1R form is constitutively active | Glucagon-like peptide 1 receptor (Homo sapiens), P43220; further: on the % scale 0 is the no-effect control and ±100 the full control effect; nearly all actives have a fitted effect of over 55% in size
#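 Cells are plated, allowed 12 hours at 37 deg C, then treated with compounds for 24 hr before luciferase detection reagent is added and luminescence is read after 12 min at room temperature. The HEK293 line carries constitutively active GLP-1R with a cAMP-responsive reporter.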
# Active calls of the source: *; ? = inconclusive; / = no result shown; [ ] = another dose, or the depositor's remark. The call rests on the fitted dose curve; in most records, active means well fitted curve in the direction sought with a large enough effect; inconclusive means small, poorly fitted or top-dose-only effect, or another doubt; inactive means no such curve, though single readings can be large; an effect the other way counts as inactive or inconclusive. Potency means the concentration at half of the fitted maximal effect.
SMILES,HEK293 tox,RORg inh,GLP-1R agonist,VP16 counter,GLP1R inv ag
CC(C)Oc1ccc(Br)cc1/C=N\NC(N)=S,2.5µM*,2µM*,0%,5µM*,3.2µM*
Cc1ccc2c(c1)sc(=NC(=O)c1cccs1)n2C,19%,8.9µM*,-6%,7.9µM*,?
COc1cccc2c1C(=O)c1c(O)c3c(c(O)c1C2=O)CC(O)(C(C)=O)CC3OC1CC(N(C)C)C(O)C(C)O1 (stereo unspecified),-33%,/,-12%,/,?
Cc1ccc(Nc2c(F)cccc2Cl)c(CC(=O)O)c1,/,/,1%,/,/
CN(C(=O)CCc1nnc(CCCCc2ccccc2)o1)C1CC(C)(C)NC(C)(C)C1,20%,2µM*,0%,4.5µM*,?
CCC(O)c1cnc(OCc2ccccc2)nc1OCc1ccccc1 (stereo unspecified),8%,/,11%,/,10µM*
O=C(Nc1ccncc1)Nc1ccccn1,4%,3%,-2%,2%,-13%
Cc1c(Br)c(=O)oc2c(Br)c(O)c(O)cc12,15%,5µM*,-2%,-20%,4%
COc1ccc(-c2oc3ccc(C)cc3c(=O)c2O)cc1OC,/,5µM*,/,?,/
CCc1ccc(NC(=O)CSc2nnc(-c3cc4occc4n3C)n2-c2ccccc2C)cc1,2%,/,/,/,?
CCOC(=O)N1CCC(N(CCN(C)C)C(=S)Nc2cc(Cl)ccc2C)CC1,?,-44%,11%,-5%,5.6µM*
C=CCn1c(=O)n(C2OC(CO)C(O)C2O)c2nc(N)[nH]c(=O)c21 (stereo unspecified),/,-7%,7%,-8%,/
COc1ccc(-c2nc3cnc(N4CCOCC4)nc3n(Cc3cccs3)c2=O)cc1,/,15%,/,-1%,/
COc1cc(OC)c(Nc2ncnc3onc(-c4cccc(Cl)c4)c23)cc1Cl,14%,/,1%,/,0%
COc1cc(NC(=O)CSc2nccn2C)cc(OC)c1OC,3%,/,-3%,/,-6%
Cc1cc(C(F)F)n2nc(C(=O)Nc3ccc(F)c(Cl)c3)nc2n1,1%,/,1%,/,-9%
S=C(NCc1ccc(Cl)c(Cl)c1)Nc1ccc2c(c1)OCO2,-6%,11µM*,3%,?,8%
Cc1ccc(-n2c(=S)[nH]c3c(oc4ccccc43)c2=O)cc1C,4%,1.4µM*,-11%,1.8µM*,12%
CNC(=S)Nc1ccc(Cc2ccncc2)cc1,-1%,-22%,1%,-5%,15%
Cc1cccc(Cl)c1OCCCCn1ccnc1,10%,16µM*,10%,19%,0%
CC(=O)c1ccc(-c2nnc(CCC(=O)N(C)Cc3cccc4cnccc34)o2)s1,4%,1%,14%,-2%,-12%
O=C(Nc1nnc(SCC(=O)N2CCCc3ccccc32)s1)c1cccc2ccccc12,3%,?,-6%,5%,14%
C[C@@H]1CCC2[C@](C)(CO)[C@@H](O)CC[C@]2(C)[C@]12CCC(CO)(CCO)O2 (stereo partly specified),/,5%,/,6%,/
Nc1ccc(C(=O)NC2CCSc3ccccc32)cc1[N+](=O)[O-] (stereo unspecified),-9%,?,3%,7.9µM*,?
CC1CCc2c(sc(NC(=O)CSc3ncn[nH]3)c2C#N)C1 (stereo unspecified),-6%,0.32µM*,4%,0.079µM*,-8%
SMILES,HEK293 tox,RORg inh,GLP-1R agonist,VP16 counter,GLP1R inv ag
O=C(CC(Nc1ccccc1Cl)C(=O)O)c1ccccc1 (stereo unspecified),-8%,7.1µM*,-1%,27%[10 µM],-28%
Cc1ccc(C(=O)Nc2ccc(S(=O)(=O)N3CCOCC3)cc2)cc1C,-13%,11%,7%,0%,-9%
C=CCNC(=S)N/N=C(\C)c1ccccn1,-32%,0.028µM*,0%,0.11µM*,0%
CC(=O)c1ccc(NC(=O)C2CCC(CNS(=O)(=O)c3cccs3)CC2)cc1 (stereo unspecified),-6%,/,/,/,10%
COc1cccc(Cn2c(=O)c(-c3cc(F)cc(F)c3)nc3cnc(N(C)C)nc32)c1,/,0%,/,3%,/
O=c1[nH]c2ccc(Cl)cc2c(-c2ccccc2)c1[N+](=O)[O-],0%,1.3µM*,11%,-9%,4%
CC[C@H](C)[C@H](NC(=O)[C@H](Cc1ccc(O)cc1)NC(=O)[C@H](Cc1cnc[nH]1)NC(=O)[C@H](CCCNC(=N)N)NC(=O)[C@H](CC(C)C)NC(=O)[C@H](C)NC(=O)[C@H](CO)NC(=O)[C@H](Cc1ccc(O)cc1)NC(=O)[C@H](Cc1ccc(O)cc1)NC(=O)[C@H](CCCNC(=N)N)NC(=O)[C@H](C)NC(=O)[C@H](CCSC)NC(=O)[C@H](CC(=O)O)NC(=O)[C@H](CCC(=O)O)NC(=O)[C@H](C)NC(=O)[C@@H]1CCCN1C(=O)[C@H](C)NC(=O)[C@H](CC(=O)O)NC(=O)[C@H](CCC(=O)O)NC(=O)CNC(=O)[C@@H]1CCCN1C(=O)[C@H](CC(N)=O)NC(=O)[C@H](CC(=O)O)NC(=O)[C@@H]1CCCN1C(=O)[C@H](CCCCN)NC(=O)[C@H](CO)NC(=O)[C@@H]1CCCN1C(=O)[C@@H](N)Cc1ccc(O)cc1)C(=O)N[C@@H](CC(N)=O)C(=O)N[C@@H](CC(C)C)C(=O)N[C@@H](CC(C)C)C(=O)N[C@H](C(=O)N[C@@H](CCCNC(=N)N)C(=O)N1CCC[C@H]1C(=O)N[C@@H](CCCNC(=N)N)C(=O)N[C@@H](Cc1ccc(O)cc1)C(N)=O)[C@@H](C)O,/,9%,/,5%,/
COc1ccc(OC)c(-c2nc(C(=O)NC3CCN(Cc4ccccc4)CC3)cc3c2[nH]c2ccccc23)c1,-3%,25%,11%,-26%,10µM*
COc1ccc(-c2nc(C)c(CCNC(=O)c3ccc(F)c(F)c3)s2)cc1,-8%,/,5%,/,?
COc1cccc(-c2csc(N3CCN(C(=S)Nc4ccccc4)CC3)n2)c1,3%,6.3µM*,2%,?,?
O=C(CCC1CCCCC1)Nc1nccs1,3%,18µM*,1%,-2%,-13%
COc1ccc(/C=N/OCC(=O)NC(c2ccccc2)c2ccccc2)cc1OC,20%,?,?,1.6µM*,?
O=C(N/N=C/c1ccco1)c1cc(-c2ccccc2)nc2ccccc12,-10%,7.1µM*,6%,10µM*,-12%
O=C(N/N=C/c1cccc2ccccc12)c1n[nH]c2c1CCCC2,-25%,-44%,12%,1%,1.1µM*
Cc1ccc(Cl)cc1NC(=O)C(C)n1nnc2sc3c(c2c1=O)CCCC3 (stereo unspecified),0%,/,/,/,0%
CN1CCN(C(c2ccccn2)c2cc(Cl)c3cccnc3c2O)CC1 (stereo unspecified),-30%,1.4µM*,20%,5µM*,?
COc1cc(OC)cc(C2=Nn3c(nnc3-c3cccc(OC)c3)SC2)c1,/,-19%,/,-12%,/
Cc1ccc(Cn2c(CNC(=O)c3ccc(Cl)c([N+](=O)[O-])c3)nc3cccnc32)cc1,-1%,/,/,/,15%
Cc1ccccc1NC(=O)Nc1cccs1,22%,?,-10%,-3%,-4%
COc1cc2ccccc2cc1C(=O)Nc1cc(-c2nc3ccccc3o2)ccc1C,-11%,/,/,/,16%
O=C(NC1CC(=O)N(c2cccc(F)c2)C1)c1ccc(S(=O)(=O)N2CCCCC2)cc1 (stereo unspecified),4%,/,/,/,-8%
CC(C)(C)c1csc(NNC(=O)c2ccc(Br)cc2)n1,-2%,1.3µM*,6%,2.8µM*,?
